Measurements taken from ChEMBL document CHEMBL4513216, “Probing the Open Global Health Chemical Diversity Library for Multistage-Active Starting Points for Next-Generation Antimalarials” (ACS Infect Dis, 2020).
Hit rate of the full screen: of about 69,000 compounds, about 8,600 (12%) showed an effect of 50% or more. This excerpt belongs to a sample that is enriched for strong results.

test system: Plasmodium berghei; experiment: Screen against P. berghei liver stage (PbLuc), transformed with Luciferase, at 10uM; type: functional, HepG2; settings: tested at 10 uM

| SMILES | INHIBITION [%] |
| --- | --- |
| COCCN(C)C[C@@H]1CN(C(=O)c2ccc(O)c(Cl)c2)C[C@@H]1CO | 46.1 |
| CC(C)CS(=O)(=O)CC(=O)NC(C)c1nnc2n1CCC2 (configuration not stated) | 31.3 |
| O=C(NC1CCCC1)[C@H]1CC[C@@H]2[C@@H](CCN2c2ncc(F)cn2)O1 | -9.54 |
| Cc1ccc(CN2C[C@H](OCCN(C)C)[C@H]3OCCC[C@H]32)o1 | -102 |
| CC(C)NC(=O)N1CCN(C(=O)NC(C)C)CC2(CNC(=O)C2)C1 | -2.17 |
| Cc1nc(C)c2c(n1)CCN(Cc1ccsc1)CC2 | -5.08 |
| Cc1ccsc1CN1CCc2c(nc(N3CCCCC3C)[nH]c2=O)C1 (configuration not stated) | 85.7 |
| CC1CN(c2ncnc3c2cnn3C)CCN1c1nccs1 (configuration not stated) | 5.91 |
| Cc1ccc(C(=O)N2Cc3c(CN4CCCCC4)nn(C)c3C2)cc1F | -31 |
| CN(C(=O)CCNC(=O)NC1CCCCC1)c1ccccc1 | 27.6 |
| Nc1nnc(C2CC(=O)N(c3ccccc3)C2)s1 (configuration not stated) | 44.9 |
| CN(C)C(=O)N1CC2(CCN(S(C)(=O)=O)CC2)c2ccccc21 | -43.1 |
| O=C(NCC[S+]([O-])Cc1ccccc1)c1ccc2[nH]c(=O)[nH]c2c1 (configuration not stated) | 35.2 |
| CCc1cnc2c(c1NCc1cccc(OC)c1)c(=O)n(C)c(=O)n2C | 55.3 |
| CCCNC(=O)NC(C)c1ccccn1 (configuration not stated) | 21.2 |
| Cc1nnc(NC(=O)c2c3c(nn2C2CCS(=O)(=O)C2)CCC3)s1 (configuration not stated) | -90.8 |
| CCCOc1cc(C)ccc1NC(=O)N(C)C | 24.2 |
| O=C(Cc1c[nH]c(=O)[nH]c1=O)N1CCCCC1CCc1cccc(O)c1 (configuration not stated) | 57.6 |
| Cc1cc(N2CCCC(N(C)C)C2)n2nccc2n1 (configuration not stated) | 55.4 |
| COCCC(=O)N1CCC(C(=O)c2cc(C)cnc2N)CC1 | -26.2 |
| COc1ccccc1OCC(=O)NS(=O)(=O)c1ccc(F)cc1F | 63.3 |
| CC(C)Oc1cccc(CN(C)C(=O)Nc2cccn(C)c2=O)c1 | -15 |

| SMILES | INHIBITION [%] |
| --- | --- |
| c1cnc(N2CCOC3(CCN(CC4CCCCC4)CC3)C2)nc1 | 34.7 |
| Cc1ccccc1N1CCCN(C(=O)c2cn(C)c3ccccc23)CC1 | -2.13 |
| Cc1c(CNCc2nn(-c3ccccc3)c3c2CCC3)cc(C#N)n1C | 63.6 |
| Cn1ccnc1-c1nc(N2CCCCC2)ncc1-c1ccccc1F | 54.8 |
| Cc1cnn(CC2CCCCN2CC(=O)NCc2ccccn2)c1 (configuration not stated) | -4.74 |
| Cc1ccc(N2CC[C@H]3OCC[C@@]3(C(=O)N3CCCO3)C2)nn1 | 25.3 |
| OCc1nnn2c1CN(Cc1cccnc1)CCC2 | 29 |
| CC(=O)N1CC2(CCN(C(=O)C3CC3)CC2)c2cc(C)ccc21 | 84.5 |
| Cc1ccc(N2CC[C@H]3C[C@H](C(=O)NCc4ccco4)O[C@@H]3C2)cc1 | 40.1 |
| Cc1ccccc1OCC(O)CN1CCC(Cn2cccn2)CC1 (configuration not stated) | 17.5 |
| CCCC1(CO)CCCN(c2ncnc3c2c(C)nn3C)C1 (configuration not stated) | 25.9 |
| Cc1cccc(OCCCN2CCC(N(C)Cc3noc(C)n3)C2)c1 (configuration not stated) | 1.75 |
| Cc1nc(C2CCCN2CCC(=O)N2CCc3ccccc32)no1 (configuration not stated) | 5.03 |
| Fc1ccc(Cn2ncc3c2CN(c2noc(C4CC4)n2)C3)cc1 | 33.3 |
| CCc1cc(CN(Cc2cccnc2)C2CN3CCC2CC3)on1 (configuration not stated) | 28.5 |
| CN(C)S(=O)(=O)N1CC[C@]2(C[C@@H](Oc3cccnc3)CO2)C1 | 21.8 |
| NC(=O)c1ccc(N2CCN(Cc3ccc(F)cc3Cl)CC2)nn1 | 81.2 |
| Cc1cc(C)n(CC2CCCCN2C(=O)c2ccc3c(c2)COC3)n1 (configuration not stated) | 56.4 |
| COc1cccc(CC(=O)NCc2cnc(C)nc2C2CCCN2C)c1 (configuration not stated) | 36.7 |
| CC(C)N(C)Cc1ncn2c1CN(C(=O)C1CCCO1)CCC2 (configuration not stated) | 4.08 |
| O=S1(=O)NC[C@H]2CCN(Cc3ccccc3)CC[C@H]21 | 12.7 |
| Cc1cccc(NC2CCN(C(=O)Nc3cc(C)on3)CC2)n1 | 37.2 |

| SMILES | INHIBITION [%] |
| --- | --- |
| Cc1nc(NCc2noc(C3CCCO3)n2)c2ccsc2n1 (configuration not stated) | 73.2 |
| CN1CCc2c(CNc3ncccn3)n[nH]c2C1 | 27.5 |
| Cc1ccc(CN2CCc3c(COC(C)C)nn(C)c3C2)s1 | 22.2 |
| CC(NC(=O)NCCCn1cncn1)c1ccc(C(F)(F)F)cc1 (configuration not stated) | -16.88 |
| Clc1ccccc1-c1nnc(CN2CCCC2Cn2cncn2)o1 (configuration not stated) | 27.4 |
| CC(C)N(C)C[C@H]1OC[C@@H]2CCN(Cc3cccc(C#N)c3)C[C@@H]21 | 23.3 |
| Cc1ccc(N2CCCN(C(=O)CC3CCCO3)CC2)nn1 (configuration not stated) | 35.3 |
| COC1CCN(C(=O)NCC(N)=O)CC(=O)N(C)c2ccccc21 (configuration not stated) | 16.2 |
| CCS(=O)(=O)CCNC(=O)c1ccc(-c2ccc(C)cc2)cc1F | 8.47 |
| CC(C)OCCC(=O)N1CCN(CC(O)c2ccccc2)CC1 (configuration not stated) | -12.5 |
| CC(C)=CCC1(C(=O)O)CCCN(c2ccnc(N)n2)C1 (configuration not stated) | 15 |
| COCCC(=O)N1CCC2(CC1)CN(C(C)=O)Cc1ccccc1O2 | 14.805 |
| COc1ccccc1N1CCN(C(=O)c2ccnc(N(C)C)c2)CC1 | 77.15 |
| CN(CCc1ccncc1)Cc1nccn1Cc1ccccc1 | 11.6 |
| Cc1nnc(NC(=O)CN2CCc3c(nc(C4CC4)n3C)C2)s1 | 14.4 |
| CCOc1cccc(CNC(=O)CN2CCC3(CCOC3)C2)c1 (configuration not stated) | 61.9 |
| COc1ccc(CN2CCCC2)cc1Oc1ccc2c(c1)CC(CN)O2 (configuration not stated) | -27 |
| CN1CCN(C2CCN(CCOc3ccc(Cl)cc3)CC2)C1=O | 36.1 |
| CC(O)CN(C)c1cc(C(F)(F)F)nc(-c2cccnc2)n1 (configuration not stated) | 16.6 |
| CC(NCc1cnc(N2CCN(C)CC2)nc1)c1ccc(F)cc1 (configuration not stated) | 26.5 |
| CCCn1ncc(CN2C[C@@H]3CCCN3C[C@@H]2Cc2ccccc2)c1C | 29.3 |
| Cn1ccnc1C1CCCN(C(=O)c2ccc3nccnc3c2)C1 (configuration not stated) | 6.11 |

| SMILES | INHIBITION [%] |
| --- | --- |
| Cc1cccc(N2CC3(CCN(S(=O)(=O)C4CC4)C3)C2)n1 | 34.6 |
| Cc1ccsc1C(=O)NCc1ccnc(N2CCN(C)CC2)c1 | 4.45 |
| CCNc1cc2c(nn1)CCN(C(=O)c1ccnc(-n3ccnc3)c1)C2 | 54.15 |
| COCc1noc(-c2ccc(N3CCCCC3COC)nc2)n1 (configuration not stated) | 48.5 |
| CC(=O)N1CCOCC2(CN(Cc3ccc(C)o3)CCO2)C1 (configuration not stated) | 26.7 |
| O=C(C1CCCC1)N1CCn2c(nnc2C2CCCNC2)C1 (configuration not stated) | -1.45 |
| COc1ccc(CN(C(=O)C2CCCOC2)c2ccncc2)cc1 (configuration not stated) | 66.3 |
| CCOc1cc(CNC(C)c2sccc2C)ccn1 (configuration not stated) | 66.9 |
| CN(Cc1cccnc1)Cc1cncc2c1CCN(Cc1ccoc1)C2 | 28.5 |
| COc1cc(OCC(=O)NCCc2ccccc2)cc(OC)c1OC | -13.2 |
| CCOC1COC2(CCN(Cc3ccc(F)cc3)CC2)C1 (configuration not stated) | -24.5 |
| CC(C)(C)NC(=O)c1cnc2n1CCCC2 | -107 |
| COc1cc(-c2cccc3c2OC(CN)C3)ccc1O (configuration not stated) | 50.8 |
| COc1cc(C(=O)NC(CC(=O)O)c2cccs2)cc(Cl)c1OC (configuration not stated) | 18.6 |
| CN(C)c1ccc(C(=O)N2CCCN(Cc3cscn3)CC2)nn1 | -31.8 |
| O=C(c1ccco1)N1CCN2C[C@H](Oc3cncnc3)C[C@H]2C1 | -5.63 |
| CC(C)Oc1ncnc2c1CCN(C(=O)c1cccn1C)CC2 | 7.39 |
| O=C(CCn1ccc2ccccc21)N1CCN(Cc2cccnc2)CC1 | 64.9 |
| COCc1ncc(CN(Cc2ccncc2)Cc2ccc(C)s2)cn1 | 61.9 |
| Cc1ccc2c(n1)N(CC(C)C)CCN(S(C)(=O)=O)C2 | 67.2 |
| O=C(c1ccc2[nH]cnc2c1)N1CCC(Oc2cccnc2)CC1 | 47.2 |
| CCN1CCN(C2CCN(Cc3nc(CCOC)no3)CC2)C1=O | 19.4 |

| SMILES | INHIBITION [%] |
| --- | --- |
| Fc1ccc(CNCC2OCCc3cn(CC4CC4)nc32)cc1 (configuration not stated) | 46.6 |
| Cc1ccc2cccc(C(=O)NCCOCC3CC3)c2n1 | -58.5 |
| O=C(c1cc(C2CC2)on1)N1C[C@H]2CC[C@](O)(c3ccc(F)cc3)[C@H]2C1 | 1.75 |
| CCN1C(=O)C[C@@H]2[C@@H]1CCN2S(=O)(=O)Cc1ccc(C)cc1 | -17.1 |
| Cc1cc(C(=O)NCc2ccccc2CN(C)Cc2ccco2)on1 | 77.2 |
| CCCc1noc(CCC(=O)N2CCCC2c2ccncc2)n1 (configuration not stated) | 13.3 |
| Cc1cc(C(=O)NCCN2CCCC(C)C2)nn1C(C)(C)C (configuration not stated) | -5.26 |
| CC(=O)N1CCc2[nH]cnc2C12CCN(C(=O)CCn1cccn1)CC2 | 35.2 |
| CC(=O)Nc1cc2c(cc1C)OCO2 | 19.3 |
| CC(C(=O)Nc1ccc(Cl)cn1)n1ccc(C(F)(F)F)n1 (configuration not stated) | 42.4 |
| Cc1ccccc1C(=O)N1CCC2(CCC(C(=O)NCC3CC3)O2)CC1 (configuration not stated) | -3.58 |
| CC(C)Oc1ccc(C(=O)N2CCCCC2Cn2cccn2)cn1 (configuration not stated) | -21.645 |
| COc1ccc(C2CCN(Cc3cscn3)CC2)cc1 | 37.7 |
| COc1cc(CNC2CCCN(c3ncccn3)C2)cc2c1OCO2 (configuration not stated) | -34.8 |
| Cn1ncc(NCc2cccc(OCC(F)(F)F)c2)c(Cl)c1=O | 99.6 |
| COc1ccc2c(c1)NC(C1CCN(C(=O)C3CC3)CC1)NS2(=O)=O (configuration not stated) | -30.9 |
| CC(C)C(=O)NCCNC(=O)CCOc1cccc(F)c1 | 48.45 |
| COc1cc(C)nc(N2CCN(Cc3nccn3C)CC2)n1 | 41.4 |
| CN(C(=O)Cc1ccc2c(c1)OCCO2)C1CCCC1 | -138 |
